ALDH1A1 block: inhibitors of human aldehyde dehydrogenase 1A1; Potency, µM (titrated, usually from 75.3 µM), for inactives: at the top dose activity, negative = inhibition, actives largely listed as inhibitors; 7.3% of 220,000 active; Purified ALDH1A1, NADH fluorescence, propionaldehyde substrate; AID 1030; P00352; active = well fitted inhibition curve with a large enough effect, not every such curve was filed as active; inconclusive = small, poorly fitted or top-dose-only effect, or another doubt; inactive = no such curve, though single readings can be large or run the other way;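 note: potency is the fitted concentration of half-maximal effect; plate controls were no enzyme wells and a reference inhibitor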
Target sequence (P00352 whole entry, looked up): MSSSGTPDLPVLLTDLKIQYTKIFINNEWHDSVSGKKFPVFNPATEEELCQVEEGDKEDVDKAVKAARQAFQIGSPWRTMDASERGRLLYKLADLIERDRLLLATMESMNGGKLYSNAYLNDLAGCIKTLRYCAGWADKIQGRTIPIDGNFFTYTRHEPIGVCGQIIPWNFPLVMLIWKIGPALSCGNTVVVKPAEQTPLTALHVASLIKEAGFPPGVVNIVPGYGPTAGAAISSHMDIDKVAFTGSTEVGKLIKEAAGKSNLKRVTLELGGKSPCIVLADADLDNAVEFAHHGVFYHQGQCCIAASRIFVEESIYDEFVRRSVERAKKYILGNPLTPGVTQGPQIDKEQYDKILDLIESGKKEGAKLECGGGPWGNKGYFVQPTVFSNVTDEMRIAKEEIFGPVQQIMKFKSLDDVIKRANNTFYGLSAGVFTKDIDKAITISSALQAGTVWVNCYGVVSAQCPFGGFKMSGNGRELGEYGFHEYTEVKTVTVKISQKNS
IMPase Li inh: membrane-permeable IMPase blocker, potentiated with lithium | CHO-M1 cells, IP1 TR-FRET (IP-One), carbachol + lithium | Potency, µM (doses to about 59.4 µM), for inactives: at the top dose activity, negative = IMPase inhibition, hits mostly inhibitors | 0.35% of 210,000 active | AID 1457;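 note: IP1 builds up when IMPase is blocked and the TR-FRET signal falls; potency is the fitted concentration of half-maximal effect; plate controls were basal vehicle for no effect and high inhibitor control for full effect; nearly all actives have a fitted effect of over 50% in size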
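Test compounds were applied to CHO-M1 cells previously cultured for 16–30 h at 2000 per well. A small lithium amount accompanied them; after 30 min at 37C, IP1 was quantified by TR-FRET.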
12-hLO inh: 12-hLO (ALOX12) enzyme inhibition. Potency, µM (top dose mostly 57.1 µM), for inactives: at the top dose activity change, negative = inhibition, most hits filed as inhibitors. purified 12-hLO, xylenol orange hydroperoxide absorbance. 0.12% of 150,000 active; note: potency is the fitted concentration of half-maximal effect; nearly all actives have a fitted effect of over 55% in size
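Xylenol orange chromogenic assay: hydroperoxide from 12hLO oxidises Fe(II), giving red-shifted Fe(III)-XO absorbance. Conditions: 150 nM enzyme, 40 uM arachidonic acid, 25 mM Hepes pH 7.0, 0.01% Triton X-100, 30 min, room temperature.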
NPSR antag: blocks cAMP signaling of the human neuropeptide S receptor | Q6W5P4 | CHO-NPSR cells, cAMP TR-FRET, antagonist mode | Potency, µM (doses to about 38.3 µM), without a hit: at the top dose activity change, negative = inhibition, most hits filed as inhibitors | 1% of 220,000 active; note: potency is the fitted concentration of half-maximal effect; nearly all actives have a fitted effect of over 50% in size
IMPase inh: IMPase inhibition in cells; P97697; CHO-M1 cells, IP1 accumulation, HTRF TR-FRET ratio; inhibition (IP1 accumulation), % at 46.1 µM; 120,000 tested, under 10 active; AID 901; active = well fitted curve in the direction sought with a large enough effect in the signal ratio, not every such curve was filed as active; inconclusive = small, poorly fitted or top-dose-only effect, or a change in a side signal; inactive = no such curve, though single readings can be large or run the other way; the % refers to the signal ratio;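 note: cells stimulated with carbachol in lithium chloride buffer; plate controls were DMSO basal wells for no effect and reference inhibitor wells for full effect; higher means more IMPase inhibition seen as more IP1 and lower FRET ratio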
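CHO-M1, 2000 cells/well, cultured 16–30 h; cpd up to 46 uM; carbachol (50 uM solution, stimulation buffer w/ 50 mM LiCl, pH 7.4), 30 min 37C; IP-One TR-FRET, 10 min RT; Ex 320/Em 665, 620; Hill-fit AC50.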
HPGD block: blocks human HPGD enzyme activity. purified HPGD, NADH fluorescence kinetic, PGE2 substrate. Potency, µM, for the others: at the top dose activity change, negative = inhibition, hits mostly inhibitors. 4.3% of 150,000 active. AID 894; active = well fitted inhibition curve with a large enough effect, not every such curve was filed as active; inconclusive = small, poorly fitted or top-dose-only effect, or another doubt; inactive = no such curve, though single readings can be large or run the other way; note: potency is the fitted concentration of half-maximal effect
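NADH formation kinetics: reaction with 30 uM PGE2 and 1 mM NAD+ (final), 20 nM enzyme, Tris-HCl pH 8 with Tween 20, after 15 min compound preincubation at room temperature. Fluorescence change, last versus first of five reads.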
* hit, by the source's call; [ ] = dose if it differs, or a comment. Only some compounds are listed: those with a hit (about 8.9% of all), similar ones and a draw of the others. Unless noted, calls come from the whole dose curve; as a rule, active = well fitted curve in the direction sought with a large enough effect; inconclusive = small, poorly fitted or top-dose-only effect, or another doubt; inactive = no such curve, though single readings can be large; an effect the other way counts as inactive or inconclusive. Unless noted, % is set by controls: 0 for no effect and ±100 for the full control effect.

`Cc1ccc(C(NC(=O)N2CCN(C)CC2)C(Cl)Cl)cc1F` (centres undefined) gave ALDH1A1 block inconclusive, IMPase Li inh 5% and NPSR antag 13%.
`CCc1ccc(NCCC(=O)c2ccc(Cl)cc2)cc1` gave ALDH1A1 block 1.6µM*, IMPase Li inh 11%[38.3 µM], 12-hLO inh 2%, NPSR antag -2%[46.1 µM], IMPase inh 4 and HPGD block -7%.
Cc1ccc(C(=O)Oc2ccc(N3C(=O)CCC3=O)c(C)c2)cc1 was read as ALDH1A1 block 13%, IMPase Li inh 3% and NPSR antag 11%.
For CC(=O)N/C(=C\c1ccccc1)C(=O)Nc1ccc(O)cc1 the results were ALDH1A1 block 2%, IMPase Li inh 6% and NPSR antag 3%.
Screening CC(C)OP(=O)(c1ccc(N(C)C)cc1)C(O)c1ccccc1 (centres undefined) returned ALDH1A1 block -2%, IMPase Li inh 30%[38.3 µM], 12-hLO inh 3%, NPSR antag -4%[46.1 µM], IMPase inh 10 and HPGD block -13%.
Screening O=C(Nc1ccc(F)cc1)c1nc2c(nnn2Cc2cccc3ccccc23)c(=O)[nH]1 returned NPSR antag -35%.
`CC(=O)N1CCc2cc(S(=O)(=O)CCC(=O)N3CCN(C(=O)c4ccco4)CC3)ccc21` gave ALDH1A1 block 32µM*, IMPase Li inh 0%, 12-hLO inh 0%, NPSR antag -17%[46.1 µM], IMPase inh -8 and HPGD block -10%.
`O=C(NCCCN1CCCC1=O)c1ccc2c(c1)ncn2C1CCCCC1` gave ALDH1A1 block -2%, IMPase Li inh 2%, 12-hLO inh -1%, NPSR antag 7% and HPGD block -6%.
Screening O=C(CSc1nnc(-c2ccccc2)o1)c1ccc2c(c1)OCCO2 returned ALDH1A1 block 3.2µM*, IMPase Li inh inconclusive, 12-hLO inh -1%, NPSR antag 3%[7.67 µM], IMPase inh 7 and HPGD block -7%.
Screening CC1(C)Cn2c(nnc2-c2ccccc2)S1 returned ALDH1A1 block 3%, IMPase Li inh 12%[38.3 µM], 12-hLO inh 3%, NPSR antag 2%[46.1 µM], IMPase inh -4 and HPGD block 16µM*.
For Cc1cc2ccccc2n1CCNC(=O)c1ccc(S(=O)(=O)N2CCOCC2)cc1 the results were ALDH1A1 block 10µM*, IMPase Li inh 10%[38.3 µM], 12-hLO inh -3%, NPSR antag -11%[46.1 µM], IMPase inh -18 and HPGD block -3%.
Screening Fc1ccc(C2NC(=S)NC3=C2N2CCC3CC2)cc1 (centres undefined) returned ALDH1A1 block 14µM*, IMPase Li inh 13%[38.3 µM], 12-hLO inh 4%, NPSR antag 9%[46.1 µM], IMPase inh 2 and HPGD block -5%.
Screening COc1cc(C=NCC2OCCc3ccccc32)cc(OC)c1 (centres undefined) returned ALDH1A1 block 22µM*, IMPase Li inh -5%, 12-hLO inh 4%, NPSR antag 23% and HPGD block -2%.
For O=C(/C=C1\NCC2c3ccccc3CCN2C1=O)c1ccccc1 (centres undefined) the results were ALDH1A1 block 20µM*, IMPase Li inh 8%[38.3 µM], 12-hLO inh 0%, NPSR antag -11%[46.1 µM], IMPase inh 1 and HPGD block -19%.
For Cc1nn(CC(O)c2ccccc2)c(C)c1Br (centres undefined) the results were ALDH1A1 block 18µM*, IMPase Li inh -7%[38.3 µM], 12-hLO inh 1%, NPSR antag -8%[46.1 µM], IMPase inh 4 and HPGD block -3%.
`COc1cc(CC(NC(C)=O)C(=O)NC2CCN(C(=O)C3CC3)CC2)cc(OC)c1` (centres undefined) gave ALDH1A1 block -3%, IMPase Li inh 8% and NPSR antag 10%.
For Cc1c(C(=O)Nc2nc3ccccc3[nH]2)oc2ccc(Br)cc12 the results were ALDH1A1 block 6%, 12-hLO inh -4%, NPSR antag -10%[46.1 µM] and IMPase inh -4.

Compound activity deposited in PubChem BioAssay by National Center for Advancing Translational Sciences (NCATS).
